We go through twelve compounds from PubChem BioAssay AID720597 (Broad Institute, 2013).

Entries with a potency or affinity are not part of this list. Calls of active or inactive are those of the source.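 The calls were made as follows: active = fitted half-maximal dose no more than twice the top valid tested dose, for compounds that lower signal; inconclusive = fit invalid, or curve flat with activity between -70 and -30; inactive = potency past limit, curve flat within ±30, or signal increasing.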

For the experiment, the target named is NAD-dependent protein deacylase sirtuin-5, mitochondrial (Homo sapiens) (UniProt Q9NXA8). Nature of the experiment: SIRT5 deacylase inhibitors, dose response, biochemical, fluorescence imaging, cherry-pick, set 6 (AID 720597).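 Also: lower AMC signal can also come from blocking the trypsin step.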 The conditions noted are these: Purified SirT5, succinyl-peptide-AMC/trypsin fluorescence; series mostly up to 15 µM.
Sequence of NAD-dependent protein deacylase sirtuin-5, mitochondrial (Homo sapiens) (Q9NXA8 whole entry, looked up): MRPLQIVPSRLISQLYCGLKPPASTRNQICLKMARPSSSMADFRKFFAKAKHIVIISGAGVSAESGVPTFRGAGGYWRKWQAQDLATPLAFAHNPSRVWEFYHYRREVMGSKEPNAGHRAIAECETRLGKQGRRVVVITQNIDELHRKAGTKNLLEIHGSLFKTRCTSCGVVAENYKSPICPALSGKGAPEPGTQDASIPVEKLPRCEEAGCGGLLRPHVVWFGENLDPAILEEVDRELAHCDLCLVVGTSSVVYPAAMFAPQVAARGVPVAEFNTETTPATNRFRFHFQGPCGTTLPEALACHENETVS
Take `CO[C@H]1CN(C)C(=O)c2cc(NC(=O)c3ccccc3F)ccc2OC[C@H](C)NC[C@@H]1C`: the call was inactive. As to `C[C@@H]1CN([C@H](C)CO)C(=O)c2cccc(NC(=O)NC3CCCCC3)c2O[C@@H]1CN(C)Cc1ccc(Oc2ccccc2)cc1`, the call was inactive. Under `COc1ccc(S(=O)(=O)N(C)C[C@H]2OCCCC[C@H](C)Oc3ccc(NS(=O)(=O)c4ccc(F)cc4)cc3C(=O)N([C@@H](C)CO)C[C@H]2C)cc1` stands “inactive”; under `C[C@H](NC(=O)[C@@H]1[C@@H](CO)[C@@H]2Cn3c(cccc3=O)[C@H]1N2Cc1ccccc1)c1ccccc1`, “inactive”. `Cc1ccc(S(=O)(=O)N(C)C[C@H]2OCCCC[C@H](C)Oc3ccc(NS(=O)(=O)c4ccccc4)cc3C(=O)N([C@H](C)CO)C[C@H]2C)cc1`: the compound was called inactive. On to `CO[C@H]1CC[C@@H]2CCOc3c(C#N)cccc3C(=O)N(C)C[C@H](C)C(=O)N(C)C[C@@H]1O2`, for which the call was inactive. Under `O=C(NCC[C@H]1CC[C@@H](NC(=O)C2CC2)[C@H](CO)O1)c1cc(Cl)cc(Cl)c1` stands “inactive”; under `C[C@@H]1CN([C@H](C)CO)C(=O)c2c(c3ccccc3n2C)-c2ccccc2CO[C@H]1CN(C)S(=O)(=O)c1ccc(C(F)(F)F)cc1`, “inactive”; under `CC(C)CC#Cc1ccc2c(c1)O[C@H](CN(C)C(=O)CC1CC1)[C@@H](C)CN([C@@H](C)CO)S2(=O)=O`, “inactive”. In the case of `Cc1ccc(S(=O)(=O)N(C)C[C@H]2Oc3ccc(NC(=O)Cn4cnnn4)cc3CC(=O)N([C@@H](C)CO)C[C@H]2C)cc1` it was “inactive”. In the case of `CC(C)CC#Cc1ccc2c(c1)O[C@H](CN(C)C(=O)c1cccc(F)c1)[C@@H](C)CN([C@H](C)CO)S2(=O)=O`, the compound was called inactive. In the case of `C[C@H]1CN([C@@H](C)CO)C(=O)c2cc(NC(=O)C3CC3)ccc2O[C@H]1CN(C)S(=O)(=O)c1cn(C)cn1` it was “inactive”.
